# Results filed as inconclusive are left out. Activity calls are given as the source filed them. Rule for the calls, unless noted: active = hit-call score of the fitted dose curve at least 0.9, where 1 is the maximum; inactive = score below 0.9.
# Assays:
# [1] = ATG_TAL_CIS: Attagene CIS-FACTORIAL HepG2 Assay for human TAL Basal Promoter (AID 2282966); conditions: HepG2 Attagene cis-factorial TAL promoter reporter; actives raise or lower the signal;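 note: background control endpoint measuring basal TAL promoter reporter mRNA not a specific factor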
# Summary of the method: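 Endogenous transcription-factor activity is sensed in HepG2 cells through transfected cis-promoter reporter constructs. After 24 h dosing, reporter transcripts are quantified by RT-PCR and capillary electrophoresis. Gain or loss of signal is fitted relative to DMSO.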
# [2] = ATG_TGFb_CIS: Attagene CIS-FACTORIAL HepG2 Assay for human Transforming Growth Factor (TGF) (AID 2282967); conditions: HepG2 Attagene CIS TGFb reporter, mRNA transcription; actives raise or lower the signal
# Summary of the method: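 Transient MRTU transfection of HepG2 (FuGene 6). Dose 24 h. TriZol RNA, oligo(dT) RT, PCR, 6-FAM primer extension, HpaI cut, CE. Bidirectional fit, DMSO = baseline.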
# [3] = ATG_VDRE_CIS: Attagene CIS-FACTORIAL HepG2 Assay for human Vitamin D Receptor Element (VDRE) (AID 2282968); conditions: HepG2 VDRE cis-reporter transcription, actives raise or lower the signal
# Summary of the method: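 Compounds were applied for 24 h to HepG2 cells transfected with promoter-regulated reporter units. Total RNA was reverse-transcribed, and reporter amplicons were fluorescently labelled and sized by capillary electrophoresis.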
# [4] = molecular target: Nuclear receptor subfamily 1 group I member 3 (Homo sapiens) (UniProt Q14994); test: ATG_CAR_TRANS: Attagene TRANS-FACTORIAL HepG2 Assay for human Constitutive Androstane Receptor (CAR) (AID 2282969; active = hit-call score of the fitted dose curve at least 0.9, where 1 is the maximum;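 note: activators raise reporter mRNA above DMSO so AC50 marks induction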); conditions: HepG2 Attagene TRANS-FACTORIAL CAR reporter
# Summary of the method: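 Transiently transfected HepG2, multiplex TRANS reporters (CAR-Gal4 chimera driving GAL4-UAS reporter). 24 h dosing. Readout: reporter transcript by RT-PCR + capillary electrophoresis, fluorescence intensity; positive direction vs DMSO.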
# [5] = molecular target: X-box-binding protein 1 (Homo sapiens) (UniProt P17861); test: ATG_Xbp1_CIS: Attagene CIS-FACTORIAL HepG2 Assay for human X-box Binding Protein 1 (XBP1) (AID 2282972); conditions: HepG2 XBP1 cis-element reporter, Attagene multiplex; actives raise or lower the signal
# Summary of the method: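 Multiplexed cis-reporter readout in transfected HepG2 liver cells. Exposure lasted 24 hours. Activity in either direction was fitted against DMSO as negative control and baseline.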
# [6] = ATG_M_19_TRANS: Attagene TRANS-FACTORIAL HepG2 Assay for M19 Transcription Factor (Internal Marker) (AID 2282974; active = hit-call score of the fitted dose curve at least 0.9, where 1 is the maximum); conditions: HepG2 Attagene TRANS-FACTORIAL M19 internal marker reporter
# Summary of the method: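 Background-control readout: after 24 h chemical exposure of transfected HepG2 carrying GAL4-driven reporter units, RNA was reverse-transcribed, amplified, fluorescently labeled and sized by capillary electrophoresis; gain-of-signal fit against DMSO.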
# [7] = ATG_GAL4_TRANS: Attagene TRANS-FACTORIAL HepG2 Assay for GAL4 (Internal Marker) (AID 2282976; active = hit-call score of the fitted dose curve at least 0.9, where 1 is the maximum); conditions: HepG2 Attagene TRANS GAL4 internal marker reporter
# Summary of the method: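 Fluorescence from capillary electrophoresis of labelled RT-PCR products quantifies reporter mRNA induction after 24 h dosing of HepG2 cells carrying transfected GAL4-UAS reporter transcription units. Vehicle DMSO serves as baseline.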
# [8] = molecular target: Steroid hormone receptor ERR1 (Homo sapiens) (UniProt P11474); test: ATG_ERRa_TRANS: Attagene TRANS-FACTORIAL HepG2 Assay for human Estrogen-Related Receptor alpha (ERRa) (AID 2282971; active = hit-call score of the fitted dose curve at least 0.9, where 1 is the maximum); conditions: HepG2 Attagene TRANS reporter, ERRa transactivation
# Summary of the method: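 HepG2 cells were transiently transfected with multiple GAL4-UAS reporter units, then dosed with compound for 24 h. Total RNA was reverse-transcribed, reporter cDNA PCR-amplified and fluorescently labelled, and fragments resolved by capillary electrophoresis; induction was compared with DMSO.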
# [9] = molecular target: Estrogen-related receptor gamma (Homo sapiens) (UniProt P62508); test: ATG_ERRg_TRANS: Attagene TRANS-FACTORIAL HepG2 Assay for human Estrogen-Related Receptor gamma (ERRg) (AID 2282977; active = hit-call score of the fitted dose curve at least 0.9, where 1 is the maximum;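 note: hits increase reporter signal over DMSO so potencies reflect activators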); conditions: HepG2 Attagene TRANS reporter, ERRg transactivation
# Summary of the method: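 Induction of reporter transcripts through a chimeric NR-Gal4 protein is quantified in transfected human HepG2 liver cells after 24 h chemical exposure, using RT-PCR with capillary electrophoresis detection and DMSO as baseline.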
# [10] = molecular target: Estrogen receptor (Homo sapiens) (UniProt P03372); test: ATG_ERa_TRANS: Attagene TRANS-FACTORIAL HepG2 Assay for human Estrogen Receptor alpha (ERa) (AID 2282970; active = hit-call score of the fitted dose curve at least 0.9, where 1 is the maximum); conditions: HepG2 Attagene TRANS ERa GAL4 reporter, mRNA
# Summary of the method: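 Transfected HepG2 cells carrying GAL4-UAS-driven reporter units were dosed for 24 hours. Total RNA was reverse-transcribed, reporter sequences PCR-amplified, FAM-labelled, HpaI-digested and resolved by capillary electrophoresis. Increases over DMSO control defined activity.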
# Chain of Estrogen receptor (Homo sapiens) (P03372 whole entry, looked up, the tested form may be a part): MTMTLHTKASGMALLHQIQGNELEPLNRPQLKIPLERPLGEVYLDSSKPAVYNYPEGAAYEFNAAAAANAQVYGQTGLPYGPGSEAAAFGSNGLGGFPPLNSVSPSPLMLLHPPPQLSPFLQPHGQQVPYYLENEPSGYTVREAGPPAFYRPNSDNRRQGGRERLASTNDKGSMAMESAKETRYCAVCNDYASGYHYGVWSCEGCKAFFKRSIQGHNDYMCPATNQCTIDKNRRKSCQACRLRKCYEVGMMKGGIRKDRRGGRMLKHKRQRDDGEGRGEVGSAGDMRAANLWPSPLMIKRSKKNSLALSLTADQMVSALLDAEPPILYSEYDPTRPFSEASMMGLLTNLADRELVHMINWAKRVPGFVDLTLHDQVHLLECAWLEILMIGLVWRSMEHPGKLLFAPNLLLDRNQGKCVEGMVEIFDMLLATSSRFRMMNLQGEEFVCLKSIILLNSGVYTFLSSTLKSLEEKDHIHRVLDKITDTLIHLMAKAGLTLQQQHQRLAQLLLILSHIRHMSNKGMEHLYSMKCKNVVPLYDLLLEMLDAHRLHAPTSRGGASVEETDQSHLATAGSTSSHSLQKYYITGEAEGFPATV
# Chain of Steroid hormone receptor ERR1 (Homo sapiens) (P11474 whole entry, looked up, the tested form may be a part): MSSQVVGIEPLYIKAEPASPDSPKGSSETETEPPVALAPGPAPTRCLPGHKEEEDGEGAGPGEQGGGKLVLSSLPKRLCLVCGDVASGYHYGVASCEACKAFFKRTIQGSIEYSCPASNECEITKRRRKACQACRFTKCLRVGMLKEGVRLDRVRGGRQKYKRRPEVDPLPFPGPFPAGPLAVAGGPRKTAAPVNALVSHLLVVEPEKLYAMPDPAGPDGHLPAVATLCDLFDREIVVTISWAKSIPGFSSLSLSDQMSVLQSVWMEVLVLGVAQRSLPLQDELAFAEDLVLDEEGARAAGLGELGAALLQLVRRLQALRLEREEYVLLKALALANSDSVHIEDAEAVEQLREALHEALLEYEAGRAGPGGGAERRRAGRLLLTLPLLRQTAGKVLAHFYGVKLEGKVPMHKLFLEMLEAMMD
# Chain of Nuclear receptor subfamily 1 group I member 3 (Homo sapiens) (Q14994 whole entry, looked up, the tested form may be a part): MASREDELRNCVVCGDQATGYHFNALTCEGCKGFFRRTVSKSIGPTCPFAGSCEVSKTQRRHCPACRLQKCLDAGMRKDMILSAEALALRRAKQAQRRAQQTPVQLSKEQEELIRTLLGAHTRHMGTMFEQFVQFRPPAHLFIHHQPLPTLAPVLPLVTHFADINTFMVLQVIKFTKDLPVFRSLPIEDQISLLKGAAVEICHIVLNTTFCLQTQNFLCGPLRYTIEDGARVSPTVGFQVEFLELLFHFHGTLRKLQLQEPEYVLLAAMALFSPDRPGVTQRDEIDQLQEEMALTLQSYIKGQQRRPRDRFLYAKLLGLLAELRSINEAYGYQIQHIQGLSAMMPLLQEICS
# Chain of Estrogen-related receptor gamma (Homo sapiens) (P62508 whole entry, looked up, the tested form may be a part): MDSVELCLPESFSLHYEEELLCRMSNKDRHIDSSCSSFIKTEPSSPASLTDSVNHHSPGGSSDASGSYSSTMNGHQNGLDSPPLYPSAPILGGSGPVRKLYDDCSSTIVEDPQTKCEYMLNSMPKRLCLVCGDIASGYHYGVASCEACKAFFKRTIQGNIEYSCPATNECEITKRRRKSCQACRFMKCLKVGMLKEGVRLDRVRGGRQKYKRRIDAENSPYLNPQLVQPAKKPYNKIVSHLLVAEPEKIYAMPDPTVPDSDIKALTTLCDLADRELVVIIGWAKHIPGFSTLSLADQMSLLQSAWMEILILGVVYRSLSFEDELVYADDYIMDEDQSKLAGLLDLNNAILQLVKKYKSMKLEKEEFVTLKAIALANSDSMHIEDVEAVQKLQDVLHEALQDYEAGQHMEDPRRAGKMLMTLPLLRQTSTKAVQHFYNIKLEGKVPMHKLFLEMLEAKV
# Chain of X-box-binding protein 1 (Homo sapiens) (P17861 whole entry, looked up): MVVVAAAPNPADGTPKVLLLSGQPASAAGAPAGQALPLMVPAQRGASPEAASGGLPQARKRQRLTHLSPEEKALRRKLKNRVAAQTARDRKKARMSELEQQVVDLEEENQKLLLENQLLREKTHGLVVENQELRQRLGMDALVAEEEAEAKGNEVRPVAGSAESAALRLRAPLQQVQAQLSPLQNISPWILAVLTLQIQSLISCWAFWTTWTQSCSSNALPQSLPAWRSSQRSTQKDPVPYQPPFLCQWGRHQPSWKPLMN
compound,measurement,setting,value
COc1cccc(OC)c1,outcome,[1],inactive
same,outcome,[2],inactive
same,outcome,[3],inactive
same,outcome,[4],inactive
same,outcome,[5],inactive
same,outcome,[6],inactive
same,outcome,[7],inactive
CC1(CO)CN(c2ccccc2)NC1=O (stereo unspecified),outcome,[1],inactive
same,outcome,[2],inactive
same,outcome,[3],inactive
same,outcome,[4],inactive
same,outcome,[5],inactive
CCCC(=O)C(C)=O,outcome,[1],inactive
same,outcome,[2],inactive
same,outcome,[3],inactive
same,outcome,[4],inactive
same,outcome,[8],inactive
same,outcome,[5],inactive
same,outcome,[9],inactive
C=CC(=O)OCC(O)COc1ccccc1 (stereo unspecified),outcome,[1],inactive
same,outcome,[2],inactive
same,AC50,[3],26.2 µM (active)
same,outcome,[4],inactive
same,AC50,[5],24.3 µM (active)
CCCCCCCCCCCCCCCCCC(=O)OCC(CC)CCCC (stereo unspecified),outcome,[1],inactive
same,outcome,[2],inactive
same,outcome,[3],inactive
same,outcome,[4],inactive
same,outcome,[5],inactive
same,outcome,[6],inactive
same,outcome,[7],inactive
CC1=CC(=O)NS(=O)(=O)O1,outcome,[1],inactive
same,outcome,[2],inactive
same,outcome,[3],inactive
same,outcome,[4],inactive
same,outcome,[5],inactive
same,outcome,[6],inactive
N#Cc1ccc(CC(=NNC(=O)Nc2ccc(OC(F)(F)F)cc2)c2cccc(C(F)(F)F)c2)cc1,outcome,[1],inactive
same,outcome,[2],inactive
same,outcome,[3],inactive
same,outcome,[4],inactive
same,outcome,[5],inactive
same,outcome,[6],inactive
same,outcome,[7],inactive
O=C(O)CCCCCCCC(=O)O,outcome,[1],inactive
same,outcome,[2],inactive
same,outcome,[3],inactive
same,outcome,[4],inactive
same,outcome,[5],inactive
COC(=O)OC,outcome,[1],inactive
same,outcome,[2],inactive
same,outcome,[3],inactive
same,outcome,[4],inactive
same,outcome,[8],inactive
same,outcome,[5],inactive
same,outcome,[6],inactive
same,outcome,[7],inactive
same,outcome,[9],inactive
CC(C)=CCCC(C)=CCCC(C)=CCO,outcome,[1],inactive
same,outcome,[2],inactive
same,outcome,[3],inactive
same,outcome,[4],inactive
same,outcome,[5],inactive
same,outcome,[6],inactive
CCc1ccc(C=O)cc1,outcome,[1],inactive
same,outcome,[2],inactive
same,outcome,[3],inactive
same,outcome,[4],inactive
same,outcome,[8],inactive
same,outcome,[5],inactive
same,outcome,[6],inactive
same,outcome,[9],inactive
Nc1cc([N+](=O)[O-])ccc1O,outcome,[1],inactive
same,outcome,[2],inactive
same,outcome,[3],inactive
same,outcome,[4],inactive
same,outcome,[8],inactive
same,outcome,[5],inactive
same,outcome,[6],inactive
same,outcome,[7],inactive
same,outcome,[9],inactive
COC(C)CCO (stereo unspecified),outcome,[1],inactive
same,outcome,[2],inactive
same,AC50,[3],65.3 µM (active)
same,outcome,[4],inactive
same,outcome,[5],inactive
CC(CCO)CCCC(C)(C)O (stereo unspecified),outcome,[1],inactive
same,outcome,[2],inactive
same,outcome,[3],inactive
same,outcome,[4],inactive
same,outcome,[5],inactive
same,outcome,[6],inactive
same,outcome,[7],inactive
CO[Si](CCCn1c(=O)n(CCC[Si](OC)(OC)OC)c(=O)n(CCC[Si](OC)(OC)OC)c1=O)(OC)OC,outcome,[1],inactive
same,outcome,[2],inactive
same,outcome,[3],inactive
same,outcome,[4],inactive
same,outcome,[5],inactive
same,outcome,[6],inactive
same,outcome,[7],inactive
ClCCCl,outcome,[1],inactive
same,outcome,[2],inactive
same,outcome,[3],inactive
same,outcome,[4],inactive
same,outcome,[5],inactive
Cc1cccc(C)c1C,outcome,[1],inactive
same,outcome,[2],inactive
same,outcome,[3],inactive
same,outcome,[4],inactive
same,outcome,[5],inactive
CNC(=O)Oc1ccc2c(c1)[C@]1(C)CCN(C)[C@@H]1N2C,outcome,[1],inactive
same,outcome,[2],inactive
same,outcome,[3],inactive
same,outcome,[4],inactive
same,outcome,[5],inactive
same,outcome,[6],inactive
CCCCC(CC)COC(=O)/C=C\C(=O)OCC(CC)CCCC (stereo unspecified),outcome,[1],inactive
same,outcome,[2],inactive
same,outcome,[3],inactive
same,outcome,[4],inactive
same,outcome,[5],inactive
same,outcome,[6],inactive
same,outcome,[7],inactive
same,outcome,[9],inactive
OCCOc1cccc(OCCO)c1,outcome,[1],inactive
same,outcome,[2],inactive
same,outcome,[3],inactive
same,outcome,[4],inactive
same,outcome,[8],inactive
same,outcome,[5],inactive
same,outcome,[6],inactive
same,outcome,[7],inactive
same,outcome,[9],inactive
BrC1CCC(Br)C(Br)CCC(Br)C(Br)CCC1Br (stereo unspecified),outcome,[1],inactive
same,outcome,[2],inactive
same,AC50,[3],2.52 µM (active)
same,outcome,[10],inactive
same,outcome,[8],inactive
same,AC50,[5],45.5 µM (active)
same,outcome,[6],inactive
CC1COc2ccccc2N1C(=O)C(Cl)Cl (stereo unspecified),outcome,[1],inactive
same,outcome,[2],inactive
same,AC50,[3],17.7 µM (active)
same,outcome,[10],inactive
same,outcome,[5],inactive
same,outcome,[6],inactive
CC(=O)/C=C/C1=C(C)CCCC1(C)C,outcome,[1],inactive
same,outcome,[2],inactive
same,AC50,[3],3.58 µM (active)
same,outcome,[10],inactive
same,outcome,[5],inactive
C=CCOC(=O)CCC1CCCCC1,outcome,[1],inactive
same,outcome,[2],inactive
same,outcome,[3],inactive
same,outcome,[4],inactive
same,outcome,[5],inactive
same,outcome,[7],inactive
C=C(C)C(=O)O[C@H]1C[C@@H]2CC[C@@]1(C)C2(C)C,outcome,[1],inactive
same,AC50,[2],143 µM (active)
same,outcome,[3],inactive
same,AC50,[10],38 µM (active)
same,outcome,[5],inactive
same,outcome,[6],inactive
OCCOCCOCCOCCO,outcome,[1],inactive
same,outcome,[2],inactive
same,outcome,[3],inactive
same,outcome,[10],inactive
same,outcome,[5],inactive
C[C@]12CC[C@H]3[C@@H](CCC4=CC(=O)CC[C@@]43C)[C@@H]1CC[C@@H]2C(=O)CO,outcome,[1],inactive
same,outcome,[2],inactive
same,AC50,[3],5.34 µM (active)
same,AC50,[10],1.78 µM (active)
same,outcome,[5],inactive
CC(=O)Nc1ccc(C)cc1C,outcome,[1],inactive
same,outcome,[2],inactive
same,outcome,[3],inactive
same,outcome,[4],inactive
same,outcome,[5],inactive
same,outcome,[6],inactive
same,outcome,[7],inactive
same,outcome,[9],inactive
O=Cc1ccc(Cl)c([N+](=O)[O-])c1,outcome,[1],inactive
same,outcome,[2],inactive
same,AC50,[3],100 µM (active)
same,outcome,[10],inactive
same,AC50,[5],149 µM (active)
CC(C)C(C)(C)C(C)(C)C(C)(C)S,outcome,[1],inactive
same,outcome,[2],inactive
same,AC50,[3],6.65 µM (active)
same,AC50,[10],40.8 µM (active)
same,outcome,[5],inactive
CC(C)(C)C(=O)c1ccccc1,outcome,[1],inactive
same,outcome,[2],inactive
same,outcome,[3],inactive
same,outcome,[10],inactive
same,outcome,[5],inactive
CC(=O)C=CC1=C(C)CCCC1(C)C,outcome,[1],inactive
same,outcome,[2],inactive
same,AC50,[3],1.26 µM (active)
same,outcome,[10],inactive
same,outcome,[5],inactive

# From PubChem BioAssay (EPA / NIEHS)
